This note sets out measurements from PubChem BioAssay.

Unmarked numbers belong to inactive results. For part of these data: Potency and affinity values are given separately. Activity calls are given as the source filed them. Unless noted, how the calls were made is not given here.

Assay [1] in a line: antimalarial activity against Dd2 strain (AID 2302;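 active means growth inhibition above 50% at the single 2 µM test dose, taken to imply half-maximal potency below 2 µM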;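 further: 0% = DMSO untreated growth and 100% = chloroquine plus artemisinin killed control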). As to conditions: P. falciparum Dd2 in RBCs, LDH growth readout, 72 h; at 2 µM; active compounds read high.
The nature of assay [2]: HepG2 cytotoxicity, primary screen, cytotoxicity control for P. falciparum antimalarial project, cell-based, ATP luminescence (AID 2303;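 active means inhibition above 50%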;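 further: 0% = DMSO wells and 100% = digitonin-killed cells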). As to conditions: HepG2 viability, 24-48 h, at 10 µM, active compounds read high.
The target of assay [3] is L-lactate dehydrogenase (Plasmodium falciparum (isolate CDC / Honduras)) (UniProt Q27743). Nature of the assay: PfLDH activity inhibition – cell lysate, 3D7 strain, counter-screen for P. falciparum growth inhibition project (AID 2304).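 Further: 0% = vehicle and 100% = reference inhibitor.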 The note with it: P. falciparum 3D7 crude extract, LDH APAD/NBT absorbance; at 2 µM; active compounds read high. In general terms: The purpose of a counterscreen is to sort out artefacts and off-target activity.
Sequence of L-lactate dehydrogenase (Plasmodium falciparum (isolate CDC / Honduras)) (Q27743 whole entry, looked up): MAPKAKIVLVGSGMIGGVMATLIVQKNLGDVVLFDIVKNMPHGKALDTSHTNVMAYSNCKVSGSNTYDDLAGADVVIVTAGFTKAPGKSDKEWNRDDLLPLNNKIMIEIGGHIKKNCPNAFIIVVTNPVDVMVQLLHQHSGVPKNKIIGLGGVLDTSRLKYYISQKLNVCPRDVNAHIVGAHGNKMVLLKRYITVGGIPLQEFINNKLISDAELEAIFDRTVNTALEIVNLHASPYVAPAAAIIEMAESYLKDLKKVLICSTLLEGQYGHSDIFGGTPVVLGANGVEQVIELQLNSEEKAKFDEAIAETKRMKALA

The nature of assay [4]: inhibition of 3D7 malaria parasite growth – strain 3D7 (AID 2306).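 Further: 0% = DMSO wells and 100% = chloroquine plus artemisinin control wells.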 As to conditions: P. falciparum 3D7 erythrocytic growth, LDH absorbance, 72 h; at 2 µM; active compounds read high.
Assay [5] has as its target Calcium-dependent protein kinase 1 (Plasmodium falciparum (isolate 3D7)) (UniProt P62344). Nature of the assay: PfCDPK1 kinase inhibitors, biochemical, TCAMS library (AID 1159585; cut-off not given, nearly all actives have IC50 up to about 0.98 µM;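 further: inhibitors leave more ATP so luminescence rises with inhibition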). The note with it: recombinant PfCDPK1, Kinase-Glo ATP depletion luminescence. (In Kinase-Glo more light means more ATP remaining.)
For assay [6], the target named is Plasmodium falciparum protein kinase 6 (PK6, PF3D7_1337100) (UniProt Q8IDW1). Nature of the assay: PfPK6 kinase inhibitors, biochemical, TCAMS library (AID 1159586). As to conditions: recombinant PfPK6, Kinase-Glo ATP depletion luminescence.
Sequence of Plasmodium falciparum protein kinase 6 (PK6, PF3D7_1337100) (Q8IDW1 1-305): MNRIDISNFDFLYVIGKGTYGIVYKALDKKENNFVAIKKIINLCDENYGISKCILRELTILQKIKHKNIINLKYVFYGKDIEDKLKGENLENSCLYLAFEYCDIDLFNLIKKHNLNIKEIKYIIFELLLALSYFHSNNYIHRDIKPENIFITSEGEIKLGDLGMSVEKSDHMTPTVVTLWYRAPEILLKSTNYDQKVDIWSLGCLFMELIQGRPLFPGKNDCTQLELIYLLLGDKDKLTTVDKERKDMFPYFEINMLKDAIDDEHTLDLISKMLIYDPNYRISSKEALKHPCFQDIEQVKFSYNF
Assay [7] addresses Protein kinase 7 (PK7), Plasmodium falciparum 3D7 (PF3D7_0213400) (UniProt Q7YTF7). Nature of the assay: inhibition of Plasmodium PK7 catalytic activity – biochemical, TCAMS antimalarial set, Kinase-Glo luminescence (AID 1159587). The note with it: recombinant PfPK7, Kinase-Glo ATP depletion luminescence.
In assay [8] the target is Calcium-dependent protein kinase 4 (Plasmodium falciparum (isolate 3D7)) (UniProt Q8IBS5). Nature of the assay: PfCDPK4 kinase inhibitors, biochemical, TCAMS library (AID 1159588; cut-off not given, nearly all actives have IC50 up to about 0.91 µM). As to conditions: recombinant PfCDPK4, Kinase-Glo ATP depletion luminescence.
Sequence of Calcium-dependent protein kinase 4 (Plasmodium falciparum (isolate 3D7)) (Q8IBS5 whole entry, looked up): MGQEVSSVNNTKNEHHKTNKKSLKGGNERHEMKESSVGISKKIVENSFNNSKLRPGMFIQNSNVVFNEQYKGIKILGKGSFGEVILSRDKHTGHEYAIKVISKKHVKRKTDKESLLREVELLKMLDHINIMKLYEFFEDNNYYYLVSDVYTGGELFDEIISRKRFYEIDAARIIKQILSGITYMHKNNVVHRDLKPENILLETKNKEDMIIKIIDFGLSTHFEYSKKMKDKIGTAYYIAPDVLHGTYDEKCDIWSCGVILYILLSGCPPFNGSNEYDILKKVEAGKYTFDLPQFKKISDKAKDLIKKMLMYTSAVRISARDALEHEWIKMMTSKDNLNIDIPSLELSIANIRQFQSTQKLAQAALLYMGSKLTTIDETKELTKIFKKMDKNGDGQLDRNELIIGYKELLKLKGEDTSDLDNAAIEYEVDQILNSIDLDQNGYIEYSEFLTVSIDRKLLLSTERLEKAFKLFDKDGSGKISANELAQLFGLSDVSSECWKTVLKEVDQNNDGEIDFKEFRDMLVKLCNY

Sequence of Protein kinase 7 (PK7), Plasmodium falciparum 3D7 (PF3D7_0213400) (Q7YTF7 1-343): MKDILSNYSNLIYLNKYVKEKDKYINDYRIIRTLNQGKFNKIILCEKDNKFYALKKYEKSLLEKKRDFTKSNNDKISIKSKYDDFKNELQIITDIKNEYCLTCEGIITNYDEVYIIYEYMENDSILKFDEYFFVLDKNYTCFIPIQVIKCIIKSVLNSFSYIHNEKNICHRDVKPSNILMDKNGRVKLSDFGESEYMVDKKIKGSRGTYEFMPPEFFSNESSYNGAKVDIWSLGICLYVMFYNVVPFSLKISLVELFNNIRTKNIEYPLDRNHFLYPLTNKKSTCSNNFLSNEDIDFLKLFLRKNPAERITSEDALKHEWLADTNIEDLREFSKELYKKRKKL
Sequence of Calcium-dependent protein kinase 1 (Plasmodium falciparum (isolate 3D7)) (P62344 whole entry, looked up): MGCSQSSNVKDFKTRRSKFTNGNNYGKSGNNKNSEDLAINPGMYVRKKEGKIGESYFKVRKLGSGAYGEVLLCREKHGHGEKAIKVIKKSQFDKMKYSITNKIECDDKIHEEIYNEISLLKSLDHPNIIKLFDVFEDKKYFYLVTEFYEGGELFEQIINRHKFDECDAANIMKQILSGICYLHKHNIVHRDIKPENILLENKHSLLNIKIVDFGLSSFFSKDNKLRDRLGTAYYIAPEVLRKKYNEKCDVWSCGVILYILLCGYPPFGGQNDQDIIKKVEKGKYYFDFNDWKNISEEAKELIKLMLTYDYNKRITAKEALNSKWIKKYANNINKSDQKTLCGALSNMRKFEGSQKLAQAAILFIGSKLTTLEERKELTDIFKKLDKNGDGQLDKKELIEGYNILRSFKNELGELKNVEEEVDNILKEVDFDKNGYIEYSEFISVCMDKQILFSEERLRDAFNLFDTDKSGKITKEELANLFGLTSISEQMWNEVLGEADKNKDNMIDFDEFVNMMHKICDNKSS

A word on the inhibition: it is the relative decrease from the control value, in per cent. Take `CC(=O)N(C)c1cccc(C(=O)Nc2ccc(-c3cccc(-c4nc5c(C)cccc5[nH]4)c3)cc2)c1`: the growth inhibition in assay [1] was 68% (active); in assay [4], 97% (active). The inhibition in assay [2] was 86% (active); in assay [3] it was -2%. Besides, the result in assay [5], in assay [6], in assay [7] and in assay [8] was inactive.
Take `CCN(CCCN1CCCCC1)c1cc(C)nc(Nc2cc(C)ccc2C)n1`: the figures for the growth inhibition in assay [1] and in assay [4] were 42% and 93% (active), respectively. Also, the inhibition in assay [2] is 34%; in assay [3], 2%. Further, the outcome in assay [5], in assay [6], in assay [7] and in assay [8] was inactive.
Consider `COc1ccc(F)cc1-c1cccc(CNC2CCN(CC3Cn4c(=O)ccc5ccc(F)c3c54)CC2)c1` (stereo not drawn), for which the growth inhibition was 27% in assay [1] and 100% (active) in assay [4]. Also, the inhibition was 46% in assay [2] and 1% in assay [3]. Besides, the result in assay [5], in assay [6], in assay [7] and in assay [8] was inactive.
For the molecule `CC1(C)N=C(N)N=C(N)N1OCCCOc1cccc(Cl)c1`, the growth inhibition in assay [1] and in assay [4] was 95% (active) in each case. Besides, the inhibition in assay [2] was 65% (active); in assay [3] it was -4%. The outcome in assay [5], in assay [6], in assay [7] and in assay [8] was inactive.
Turning to `Cc1ccc(-n2c(Cc3cccc4ccccc34)nnc2SCCC#N)c(C)c1`, the growth inhibition was 98% (active) in assay [1] and 95% (active) in assay [4]. Also, the inhibition in assay [2] is 0%; in assay [3], -7%. Also, the outcome in assay [5], in assay [6], in assay [7] and in assay [8] was inactive.
For `COc1ccc(CNCc2ccc(-c3cccc(-c4nc5ccc(C(F)(F)F)cc5[nH]4)c3)cc2)cc1`, the growth inhibition in assay [1] was 100% (active); in assay [4], 102% (active). Besides, the results for the inhibition in assay [2] and in assay [3] were 59% (active) and -8%, respectively. Further, the outcome in assay [5], in assay [6], in assay [7] and in assay [8] was inactive.
As for `COc1ccc(-c2nnc(Sc3ccc(C#N)c([N+](=O)[O-])c3)n2CCC(C)C)cc1`, the growth inhibition in assay [1] is 53% (active); in assay [4], 89% (active). The inhibition in assay [2] was 15%; in assay [3], 5%. Besides, the result in assay [5], in assay [6], in assay [7] and in assay [8] was inactive.
As for `Cc1noc(C)c1-c1cccc(CNCc2cccc(-c3ccc(-c4nc5ccccc5[nH]4)s3)c2)c1`, the growth inhibition in assay [1] is 29%; in assay [4] it was 101% (active). The values for the inhibition in assay [2] and in assay [3] were 24% and -1%, respectively. For the same molecule, the outcome in assay [5], in assay [6], in assay [7] and in assay [8] was inactive.
In the case of `O=C(Nc1ccc(C(F)(F)F)cc1)c1cccc(S(=O)(=O)NC2CCN(CC3CCCCC3)CC2)c1`, the results for the growth inhibition in assay [1] and in assay [4] were 12% and 99% (active), respectively. For the same molecule, the inhibition in assay [2] is 18%; in assay [3], -3%. In addition, the outcome in assay [5], in assay [6], in assay [7] and in assay [8] was inactive.
Regarding `O=C(Nc1ccc(C(F)(F)F)cc1)c1ccc(S(=O)(=O)NC2CCN(Cc3ccccc3)C2)cc1` (stereo not drawn), the growth inhibition is 5% in assay [1] and 101% (active) in assay [4]. Further, the inhibition in assay [2] is 42%; in assay [3], 5%. For the same molecule, the result in assay [5], in assay [6], in assay [7] and in assay [8] was inactive.
Turning to `COc1ccc(-c2onc(C(F)(F)F)c2-c2cc3ccccc3o2)c(O)c1`, the growth inhibition in assay [1] is 15%; in assay [4], 93% (active). The inhibition is 6% in assay [2] and 0% in assay [3]. Moreover, the outcome in assay [5], in assay [6], in assay [7] and in assay [8] was inactive.
As to `O=C(Nc1ccnc(N2CCCN(Cc3cccc(O)c3)CC2)c1)c1ccc(F)cc1`, the growth inhibition was 3% in assay [1] and 90% (active) in assay [4]. Moreover, the inhibition was 12% in assay [2] and 4% in assay [3]. Also, the result in assay [5], in assay [6], in assay [7] and in assay [8] was inactive.
For the molecule `CCOc1ccc(-c2nc(NC(=O)COc3ccc(OC)cc3)sc2C)cc1`, the growth inhibition was 87% (active) in assay [1] and 99% (active) in assay [4]. The results for the inhibition in assay [2] and in assay [3] were 0% and -9%, respectively. Further, the result in assay [5], in assay [6], in assay [7] and in assay [8] was inactive.
On to `Cc1ccc(Nc2nc(C)cc(N3CCN(c4ccccc4)CC3)n2)cc1`, for which the values for the growth inhibition in assay [1] and in assay [4] were 72% (active) and 93% (active), respectively. For the same molecule, the inhibition was 4% in assay [2] and 3% in assay [3]. The outcome in assay [5], in assay [6], in assay [7] and in assay [8] was inactive.
In the case of `CCCOc1ccc(C=C(CC(=O)O)c2nc3ccccc3s2)cc1OCC`, the values for the growth inhibition in assay [1] and in assay [4] were 84% (active) and 89% (active), respectively. Besides, the inhibition in assay [2] is 7%; in assay [3], -1%. The outcome in assay [5], in assay [6], in assay [7] and in assay [8] was inactive.
As for `Cc1nc(-c2ccc(C#N)cc2)sc1C(=O)NCCCCN1CCC(c2ccc3c(c2OCCO)CCCC3)CC1`, the growth inhibition is 10% in assay [1] and 99% (active) in assay [4]. Further, the results for the inhibition in assay [2] and in assay [3] were 14% and 6%, respectively. In addition, the outcome in assay [5], in assay [6], in assay [7] and in assay [8] was inactive.
As for `Cc1cc(C(=O)Nc2ccc3c(c2)CCN3C2CCN(Cc3cccc(F)c3F)C2)no1` (stereo not drawn), the growth inhibition was 94% (active) in assay [1] and 95% (active) in assay [4]. In addition, the figures for the inhibition in assay [2] and in assay [3] were 0% and -4%, respectively. Also, the result in assay [5], in assay [6], in assay [7] and in assay [8] was inactive.
Turning to `CCCC(=O)NC(c1ccc(C(C)C)cc1)c1ccc2cccnc2c1O` (stereo not drawn), the growth inhibition was 37% in assay [1] and 90% (active) in assay [4]. Besides, the results for the inhibition in assay [2] and in assay [3] were 50% (active) and 0%, respectively. In addition, the result in assay [5], in assay [6], in assay [7] and in assay [8] was inactive.
`O=C(NCc1ccco1)c1ccc(S(=O)(=O)c2ccc(Cl)cc2)cc1`: the results for the growth inhibition in assay [1] and in assay [4] were 95% (active) and 97% (active), respectively. Also, the results for the inhibition in assay [2] and in assay [3] were 6% and -3%, respectively. Also, the outcome in assay [5], in assay [6], in assay [7] and in assay [8] was inactive.
For the molecule `c1ccc2[nH]c(-c3ccc(-c4ccc(CN5CCCCC5)cc4)s3)nc2c1`, the growth inhibition in assay [1] was 69% (active); in assay [4] it was 102% (active). In addition, the inhibition in assay [2] was 41%; in assay [3], 2%. For the same molecule, the outcome in assay [5], in assay [6], in assay [7] and in assay [8] was inactive.
`Cn1ncc2c3c(CCN4CCC(NCc5ccc6c(c5)NC(=O)CO6)CC4)c(Cl)cnc3ccc21`: the growth inhibition is 92% (active) in assay [1] and 101% (active) in assay [4]. Further, the inhibition in assay [2] is 18%; in assay [3], -2%. Also, the outcome in assay [5], in assay [6], in assay [7] and in assay [8] was inactive.
